The source made the active and inactive calls. Rule for the calls: active = hit-call score of the fitted dose curve at least 0.9, where 1 is the maximum; inactive = score below 0.9.
How the values were obtained:
[1] = ATG_CRE_CIS: Attagene CIS-FACTORIAL HepG2 Assay for human cAMP Responsive Element (CRE) binding protein 3 (AID 2282926); details: HepG2 CRE cis-reporter, Attagene multiplexed mRNA; actives raise or lower the signal
Outline: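 Human liver HepG2, transient MRTU transfection, 24 h compound exposure. Total RNA → oligo(dT) RT → PCR → 6-FAM primer extension → HpaI cut → CE. Activity called both directions vs DMSO.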

[2] = target: CCAAT/enhancer-binding protein beta (Homo sapiens) (UniProt P17676); assay: ATG_C_EBP_CIS: Attagene CIS-FACTORIAL HepG2 Assay for human CCAAT/Enhancer Binding Protein (C/EBP) beta (AID 2282927); details: HepG2 Attagene cis-factorial transcription factor reporter; actives raise or lower the signal
Chain of CCAAT/enhancer-binding protein beta (Homo sapiens) (P17676 whole entry, looked up): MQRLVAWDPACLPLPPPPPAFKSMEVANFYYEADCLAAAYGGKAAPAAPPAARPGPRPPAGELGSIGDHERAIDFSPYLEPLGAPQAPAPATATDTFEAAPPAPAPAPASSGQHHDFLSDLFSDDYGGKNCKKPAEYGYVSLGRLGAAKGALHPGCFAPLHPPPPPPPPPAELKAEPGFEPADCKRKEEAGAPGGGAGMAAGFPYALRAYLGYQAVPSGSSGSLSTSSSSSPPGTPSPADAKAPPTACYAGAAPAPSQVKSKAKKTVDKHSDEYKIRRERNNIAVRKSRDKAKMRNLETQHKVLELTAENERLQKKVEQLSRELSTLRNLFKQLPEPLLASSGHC
Outline: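 RT-PCR/capillary electrophoresis fluorescence of reporter mRNA, 24 h post-dose, in HepG2 cells carrying transfected cis-promoter reporter units. Bidirectional curve fitting against DMSO baseline captures gain or loss of signal.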

[3] = ATG_CMV_CIS: Attagene CIS-FACTORIAL HepG2 Assay for human CMV (Internal Marker) (AID 2282928); details: HepG2 CMV promoter reporter, transcription factor profiling; actives raise or lower the signal;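 note: endpoint acts as a background internal control marker rather than a target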
Outline: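 HepG2 cells transiently transfected with multiple cis-regulated reporter units; 24 h compound exposure. Reporter mRNA quantified by RT-PCR, 6-FAM primer-extension labeling, HpaI digestion and capillary electrophoresis; bidirectional fitting against DMSO baseline.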

[4] = ATG_DR4_LXR_CIS: Attagene CIS-FACTORIAL HepG2 Assay for human Liver X Receptor (LXR), DR4 submotif (AID 2282929); details: HepG2 Attagene DR4 cis-reporter, mRNA transcription; actives raise or lower the signal
Outline: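 HepG2, transient MRTU transfection, cis-element (DR4) promoter; 24 h compound exposure; total RNA → oligo(dT) RT → PCR → 6-FAM primer extension → HpaI cut → CE. Gain/loss vs DMSO, bidirectional fit.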

[5] = target: Aryl hydrocarbon receptor (Homo sapiens) (UniProt P35869); assay: ATG_Ahr_CIS: Attagene CIS-FACTORIAL HepG2 Assay for human Aryl Hydrocarbon Receptor (Ahr) (AID 2282930); details: HepG2 AhR cis-factorial reporter transcription; actives raise or lower the signal
Chain of Aryl hydrocarbon receptor (Homo sapiens) (P35869 whole entry, looked up): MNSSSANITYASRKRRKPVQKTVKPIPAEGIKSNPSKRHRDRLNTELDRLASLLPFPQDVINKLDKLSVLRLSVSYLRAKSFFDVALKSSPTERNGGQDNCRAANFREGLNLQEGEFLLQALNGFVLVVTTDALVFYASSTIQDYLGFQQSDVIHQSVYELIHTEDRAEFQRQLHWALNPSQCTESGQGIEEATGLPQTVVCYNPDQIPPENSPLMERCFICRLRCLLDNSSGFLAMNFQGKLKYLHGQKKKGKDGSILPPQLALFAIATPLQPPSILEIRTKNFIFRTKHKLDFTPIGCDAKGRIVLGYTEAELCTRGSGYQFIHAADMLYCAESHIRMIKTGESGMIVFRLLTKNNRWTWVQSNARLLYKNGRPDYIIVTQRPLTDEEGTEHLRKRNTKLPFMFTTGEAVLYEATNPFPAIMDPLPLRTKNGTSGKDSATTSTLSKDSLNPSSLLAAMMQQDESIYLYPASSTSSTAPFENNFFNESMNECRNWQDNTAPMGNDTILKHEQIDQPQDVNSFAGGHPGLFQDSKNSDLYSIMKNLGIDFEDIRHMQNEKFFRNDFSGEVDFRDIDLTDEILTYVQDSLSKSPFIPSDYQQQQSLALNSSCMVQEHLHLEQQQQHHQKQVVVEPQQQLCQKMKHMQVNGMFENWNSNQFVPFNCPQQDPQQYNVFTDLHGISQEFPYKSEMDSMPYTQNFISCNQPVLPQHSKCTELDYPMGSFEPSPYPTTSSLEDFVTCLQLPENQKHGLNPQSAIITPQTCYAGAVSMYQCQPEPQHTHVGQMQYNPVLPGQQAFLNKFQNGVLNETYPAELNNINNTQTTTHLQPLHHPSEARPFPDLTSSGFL
Outline: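 HepG2 cells transiently transfected with cis-element-driven multiplexed reporter transcription units; endogenous transcription factor activity measured as reporter mRNA 24 h after dosing. RT-PCR, 6-FAM labelling, HpaI digestion, capillary electrophoresis; bidirectional fitting versus DMSO baseline.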

[6] = ATG_AP_1_CIS: Attagene CIS-FACTORIAL HepG2 Assay for human Activator Protein 1 (AP-1) (AID 2282931); details: HepG2 Attagene cis-factorial AP-1 reporter mRNA; actives raise or lower the signal
Outline: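 Transient MRTU transfection of HepG2 → 24 h chemical treatment → RNA isolation, RT-PCR, 6-FAM labelling, HpaI digest → capillary electrophoresis. Fit: bidirectional, DMSO negative control.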

[7] = ATG_AP_2_CIS: Attagene CIS-FACTORIAL HepG2 Assay for human Activator Protein 2 (AP-2) (AID 2282932); details: HepG2 AP-2 cis-reporter, Attagene transcription factor profiling; actives raise or lower the signal
Outline: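 HepG2 cells were transiently transfected with multiple cis-promoter reporter transcription units and dosed for 24 h. Reporter mRNA was measured by RT-PCR with capillary electrophoresis fluorescence; bidirectional fits relative to DMSO baseline.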

[8] = ATG_BRE_CIS: Attagene CIS-FACTORIAL HepG2 Assay for human Bone Morphogenetic Protein (BMP) Response Element (BRE) (AID 2282933); details: HepG2 BMP response element reporter, Attagene transcription factor profiling; actives raise or lower the signal
Outline: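 Transient MRTU transfection of human HepG2 liver cells; 24 h compound treatment; total RNA isolated, reverse-transcribed, PCR-amplified, 6-FAM labelled, HpaI-cut, capillary electrophoresis. DMSO = negative control/baseline, bidirectional fit.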

[9] = target: Retinoic acid receptor alpha (Homo sapiens) (UniProt P10276); assay: ATG_DR5_RAR_CIS: Attagene CIS-FACTORIAL HepG2 Assay for human Retinoic Acid Receptor Alpha (RARE), DR5 submotif (AID 2282934); details: HepG2 Attagene cis-factorial RARE DR5 reporter, mRNA; actives raise or lower the signal;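 for AC50: reporter responds to endogenous RAR alpha beta and gamma in HepG2 not RARA alone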
Chain of Retinoic acid receptor alpha (Homo sapiens) (P10276 whole entry, looked up): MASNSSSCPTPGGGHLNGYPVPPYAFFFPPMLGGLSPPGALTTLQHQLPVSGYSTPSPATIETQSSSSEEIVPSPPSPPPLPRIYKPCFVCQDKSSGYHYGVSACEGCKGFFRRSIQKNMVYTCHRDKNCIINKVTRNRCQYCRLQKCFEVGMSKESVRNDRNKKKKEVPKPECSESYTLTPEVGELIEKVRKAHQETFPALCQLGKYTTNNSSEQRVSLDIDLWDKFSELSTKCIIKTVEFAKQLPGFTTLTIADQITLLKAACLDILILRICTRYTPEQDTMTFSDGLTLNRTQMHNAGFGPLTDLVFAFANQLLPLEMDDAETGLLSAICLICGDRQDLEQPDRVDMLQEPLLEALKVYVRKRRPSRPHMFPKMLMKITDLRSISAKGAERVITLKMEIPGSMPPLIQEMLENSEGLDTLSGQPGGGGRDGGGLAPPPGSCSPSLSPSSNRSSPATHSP
Outline: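 HepG2 cells transiently transfected with multiplexed reporter units under cis (DR5 RARE) promoters, so endogenous transcription factor activity is measured. After 24 h compound exposure, reporter mRNA is quantified by RT-PCR with fluorescent labelling and capillary electrophoresis; bidirectional fitting versus DMSO.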

[10] = target: Transcription factor E2F1 (Homo sapiens) (UniProt Q01094); assay: ATG_E2F_CIS: Attagene CIS-FACTORIAL HepG2 Assay for human E2F Transcription Factor 1 (AID 2282935); details: HepG2 Attagene cis-reporter, E2F reporter RNA transcripts; actives raise or lower the signal
Chain of Transcription factor E2F1 (Homo sapiens) (Q01094 whole entry, looked up): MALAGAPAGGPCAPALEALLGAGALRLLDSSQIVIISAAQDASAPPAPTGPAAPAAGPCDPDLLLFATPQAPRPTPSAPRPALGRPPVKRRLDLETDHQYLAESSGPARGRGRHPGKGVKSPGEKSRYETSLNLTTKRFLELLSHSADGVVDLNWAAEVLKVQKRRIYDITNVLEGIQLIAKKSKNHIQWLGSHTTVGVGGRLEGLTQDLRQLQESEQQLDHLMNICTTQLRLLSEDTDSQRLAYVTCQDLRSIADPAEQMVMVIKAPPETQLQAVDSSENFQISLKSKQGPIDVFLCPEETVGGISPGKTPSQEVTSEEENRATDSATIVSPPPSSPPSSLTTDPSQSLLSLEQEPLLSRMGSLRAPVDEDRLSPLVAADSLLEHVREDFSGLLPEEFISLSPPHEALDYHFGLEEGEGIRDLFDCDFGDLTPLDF
Outline: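 HepG2 cells transiently transfected with multiplexed cis-element reporter units, dosed for 24 h. Reporter mRNA measured by RT-PCR, 6-FAM primer-extension labeling, HpaI digestion and capillary electrophoresis; bidirectional fit versus DMSO baseline.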

[11] = ATG_E_Box_CIS: Attagene CIS-FACTORIAL HepG2 Assay for human Enhancer Box (E-box) (AID 2282936); details: HepG2 E-box cis-reporter transcription, actives raise or lower the signal
Outline: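 HepG2 cells transiently transfected with multiplexed cis-element reporter units sensing endogenous transcription factor activity; 24 h compound exposure. Reporter mRNA measured by RT-PCR, 6-FAM primer extension, HpaI digestion and capillary electrophoresis; bidirectional fit versus DMSO.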

[12] = ATG_M_61_CIS: Attagene CIS-FACTORIAL HepG2 Assay for M61 Transcription Factor (Internal Marker) (AID 2282937); details: HepG2 Attagene CIS-FACTORIAL M61 internal marker reporter; actives raise or lower the signal
Outline: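 Human liver HepG2, transient MRTU transfection (cis promoter elements), 24 h compound. Total RNA → oligo(dT) RT → PCR → FAM label → HpaI → CE. Internal background marker; bidirectional fitting, DMSO = baseline.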

[13] = ATG_EGR_CIS: Attagene CIS-FACTORIAL HepG2 Assay for human Early Growth Response 1 (EGR1) (AID 2282938); details: HepG2 Attagene CIS-FACTORIAL EGR reporter mRNA; actives raise or lower the signal
Outline: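 Transient transfection of human HepG2 with multiple cis-regulated reporter units, chemical exposure 24 h, total RNA isolated. Reverse transcription, PCR, fluorescent labelling and capillary electrophoresis quantify reporter transcripts; activity fitted bidirectionally against DMSO.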

[14] = ATG_M_19_CIS: Attagene CIS-FACTORIAL HepG2 Assay for M19 Transcription Factor (Internal Marker) (AID 2282939); details: HepG2 Attagene CIS-FACTORIAL M19 internal marker reporter; actives raise or lower the signal
Outline: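 Transfect HepG2 with MRTU reporter library → dose chemical, 24 h → isolate total RNA, reverse-transcribe with oligo(dT) → PCR, 6-FAM label, HpaI cut (2 h, 37 C) → capillary electrophoresis. Bidirectional fit vs DMSO.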

[15] = ATG_ERE_CIS: Attagene CIS-FACTORIAL HepG2 Assay for Estrogen Response Element (ERE) (AID 2282940); details: HepG2 ERE cis-reporter, Attagene RNA transcript; actives raise or lower the signal
Outline: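 Transient MRTU transfection of human HepG2; cis-element promoters; 24 h dosing; total RNA → RT (oligo dT) → PCR → 6-FAM primer extension → HpaI digest → CE fluorescence. Bidirectional fit, DMSO baseline.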

[16] = ATG_Ets_CIS: Attagene CIS-FACTORIAL HepG2 Assay for human Erythroblast Transformation Specific (ETS) (AID 2282941); details: HepG2 ETS cis-reporter transcription, actives raise or lower the signal
Outline: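 HepG2 cells transiently transfected with cis-promoter reporter transcription units were dosed for 24 h; reporter mRNA was measured by RT-PCR, 6-FAM primer extension, HpaI digestion and capillary electrophoresis, with bidirectional fitting against DMSO baseline.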

[17] = target: Hepatocyte nuclear factor 3-beta (Homo sapiens) (UniProt Q9Y261); assay: ATG_FoxA2_CIS: Attagene CIS-FACTORIAL HepG2 Assay for human Forkhead box A2 (FOXA2) (AID 2282942); details: HepG2 cis-reporter transcription factor activity, 24 h; actives raise or lower the signal
Chain of Hepatocyte nuclear factor 3-beta (Homo sapiens) (Q9Y261 whole entry, looked up): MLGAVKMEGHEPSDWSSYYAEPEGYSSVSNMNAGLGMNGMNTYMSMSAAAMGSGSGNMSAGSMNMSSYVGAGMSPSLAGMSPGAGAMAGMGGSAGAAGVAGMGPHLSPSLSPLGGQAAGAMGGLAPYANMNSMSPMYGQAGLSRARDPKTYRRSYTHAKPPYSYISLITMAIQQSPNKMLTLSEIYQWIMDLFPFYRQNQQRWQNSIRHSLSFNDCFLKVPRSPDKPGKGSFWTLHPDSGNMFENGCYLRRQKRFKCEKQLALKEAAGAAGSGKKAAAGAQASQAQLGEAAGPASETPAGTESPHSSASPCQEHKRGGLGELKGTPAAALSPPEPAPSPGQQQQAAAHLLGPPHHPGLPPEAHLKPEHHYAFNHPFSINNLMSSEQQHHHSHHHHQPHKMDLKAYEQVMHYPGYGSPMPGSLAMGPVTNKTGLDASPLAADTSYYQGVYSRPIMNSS
Outline: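 Transient MRTU transfection of HepG2 liver cells; 24 h treatment; total RNA → oligo(dT) RT → PCR → FAM primer extension → HpaI cut → CE. Bidirectional fit vs DMSO.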

[18] = ATG_FoxO_CIS: Attagene CIS-FACTORIAL HepG2 Assay for human Forkhead box O (FoxO) (AID 2282943); details: HepG2 Attagene cis-reporter, FoxO element, mRNA; actives raise or lower the signal
Outline: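 HepG2 cells transiently transfected with cis-promoter-driven multiple reporter transcription units; 24 h after chemical dosing, reporter mRNA quantified by RT-PCR, fluorescent primer extension, HpaI digestion and capillary electrophoresis. Bidirectional fitting versus DMSO baseline.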

[19] = ATG_GLI_CIS: Attagene CIS-FACTORIAL HepG2 Assay for human Zinc Finger Protein GLI1 (AID 2282945); details: HepG2, Attagene cis-factorial reporter mRNA, GLI element; actives raise or lower the signal
Outline: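 HepG2 cells transiently transfected with cis-promoter multiplexed reporter units report endogenous transcription factor activity. After 24 h chemical exposure, reporter mRNA was quantified by RT-PCR, 6-FAM labelling, HpaI digestion and capillary electrophoresis, with bidirectional fitting against DMSO.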

[20] = ATG_GATA_CIS: Attagene CIS-FACTORIAL HepG2 Assay for human GATA Binding Protein (AID 2282944); details: HepG2 GATA cis-element reporter, Attagene multiplex mRNA; actives raise or lower the signal
Outline: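 Transient MRTU transfection, HepG2, 24 h compound exposure. Total RNA → oligo(dT) RT → PCR → 6-FAM primer extension → HpaI cut → CE. Bidirectional fit vs DMSO.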

Measured: AC50

CC(=O)c1ccc[nH]1
not listed: [20]
inactive: all other assays above

CC1(C)O[C@@H]2C[C@H]3[C@@H]4C[C@H](F)C5=CC(=O)CC[C@]5(C)[C@H]4[C@@H](O)C[C@]3(C)[C@]2(C(=O)CO)O1
inactive: all assays above

O=C1c2cccc(O)c2C(=O)c2c(O)cc(CO)cc21
active: [3] 11.3 µM | [6] 32.5 µM | [11] 2.41 µM | [15] 4.22 µM
inactive: all other assays above

NC(=O)N=NC(N)=O
active: [8] 35 µM
inactive: all other assays above

O=C(O)c1ccccc1Nc1cccc(C(F)(F)F)c1
active: [4] 9.37 µM | [6] 60 µM | [11] 89.2 µM
inactive: all other assays above

O=[N+]([O-])C1(Br)COCOC1
active: [1] 53.6 µM | [8] 33.4 µM | [11] 61 µM
not listed: [17]
inactive: all other assays above

CCOCC(=O)O
not listed: [20]
inactive: all other assays above

CCCCCC(C)O (stereo not given)
not listed: [20]
inactive: all other assays above

CCCCCCCCCCOS(=O)(=O)O
active: [4] 67 µM | [9] 61.3 µM
not listed: [17]
inactive: all other assays above

CC(=O)Oc1ccc(C)cc1
inactive: all assays above

Reference: PubChem BioAssay (EPA / NIEHS)
